{"source": "PubChem BioAssay (NCI)", "note": "This is part of a sample that, as a whole, favours compounds with a hit. Of some 83,000 tested, about 20% had one in any assay.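 The test compound was applied at a single concentration to cells in 96-well plates for 48 hours, and percent growth was recorded.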 Unmarked numbers belong to inactive results. Activity calls are given as the source filed them. Rule for the calls: active = growth percent below 10; inactive = the rest.", "data": [{"tested_on": "MDA-MB-468 breast", "test": "NCI-60 one-dose screen, 48 h (100 = growth as untreated, 0 = no growth, -100 = all killed)", "details": "10 µM unless noted", "values": [{"compound": "Cc1cn(C2CCCCC2)c(=O)[nH]c1=O", "growth": "105%"}, {"compound": "Cc1cc(Br)c(N)c(Br)c1", "growth": "98.3%"}, {"compound": "Cc1ccc(C)c(COc2cc(NC(=O)c3ccc4c(c3)OCO4)ccc2N(C)S(C)(=O)=O)c1", "growth": "-29.6% (active)"}, {"compound": "C[C@H](NC(=O)[C@@H]1CSSC[C@@H](NC(=O)Cc2nc3ccccc3cc2O)C(=O)NCC(=O)N1C)c1ccccc1", "growth": "17.5%"}]}]}
